Laboratory results as given in the supplement of paper PMC11417369.
In all, about 25,000 sequences were measured (“ln(normalized median fluorescence intensity)”: median about 7.1, highest 2% from about 10 on). Shown is part of a subset that was picked to be rich in the highest values.

These sequences were tested on PfSIP2 AP2 domain 1 (GST-tagged) (assay: gcPBM binding intensity (ln(normalized median fluorescence intensity)); higher = stronger DNA binding).
How it was run: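 GST-tagged P. falciparum DNA-binding domains produced in E. coli were incubated for 1 h on an Agilent 4 × 180k array of primer-extended double-stranded 36-bp intergenic genomic probes with negative controls. Binding intensity is the highest Masliner-normalised natural-log median intensity across replicate spots of either probe orientation, with bound protein detected by Alexa488 anti-GST antibody at 488 nm.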
With “AGCATTTTAAGTTATACACACATTTTGAATCTATAT [CACACA_site7599]” the “gcPBM binding intensity (ln)” value was 6.89.
“TTTATTTTATCATTTGCACACGCACGCCCACATAAA [CACACA_site353]” was tested, and the “gcPBM binding intensity (ln)” value was 7.85.
“AACTCATAGCGGTGTGCACACAAAAAATTAAAAAAA [CACACA_site3033]” was tested, and the “gcPBM binding intensity (ln)” value was 8.94.
AATCATATTAGTATGGTGCAACATATATAAATATAT was tested, and the “gcPBM binding intensity (ln)” value was 10.8.
In the case of “GTATATAAATATATATATATATATATATCTATATTT [CACACA_negctrl_site871]”, the “gcPBM binding intensity (ln)” value is reported as 7.42.
With “ATAAAAATTGATTATACACACGCGCACCCACAACAA [CACACA_site3536]” the “gcPBM binding intensity (ln)” value was 11.2.
In the case of “GGCATTTTATGAAGTAGTACCATAAATATTAAAGAT [XGTACX_site5287]”, the “gcPBM binding intensity (ln)” value is reported as 7.32.
“AATTTCTTTTTCGATATACACACTGTATGTGTCTAA [CACACA_site3975]” was tested, and the “gcPBM binding intensity (ln)” value was 6.94.
For “AGAAAAATAAACAAATGTACAAATTATTACTATATA [XGTACX_site1087]”, the “gcPBM binding intensity (ln)” value was 6.8.
“TTAATGTTTGAAAGAGTGCACATAACAAAAAAAAAA [GTGCAC_site9623]” was tested, and the “gcPBM binding intensity (ln)” value was 11.1.
In the case of “TATTGAATAAAATGCACACGCATGCGTTATTTATTA [CACACA_site3479]”, the “gcPBM binding intensity (ln)” value is reported as 6.9.
“TTTATATATTTATTCACACATATAATATTCCGTCGT [CACACA_site6120]” was tested, and the “gcPBM binding intensity (ln)” value was 6.88.
With “GTAGGCATTAAAAAATGTACAAAATATTATGAATTG [XGTACX_site1615]” the “gcPBM binding intensity (ln)” value was 6.85.
With “CATATTTACTATCACACACACGATATATATAAATAT [CACACA_site1241]” the “gcPBM binding intensity (ln)” value was 7.25.
For “TTCATATTATAGTGCACACAAAAATATATATATGGT [CACACA_site2855]”, the “gcPBM binding intensity (ln)” value was 10.7.
“CACACCCACCAACACACACACACACCCACCCATATA [CACACA_site366]” was tested, and the “gcPBM binding intensity (ln)” value was 7.11.
In the case of “AATATTGTATATAATAAACACACAATATTAAAAATA [CACACA_site8262]”, the “gcPBM binding intensity (ln)” value is reported as 6.99.
“CTATAATAATAAAGTGAACACACACCGATAATATAT [CACACA_site9377]” was tested, and the “gcPBM binding intensity (ln)” value was 7.02.
In the case of “TTTTTATAATAAAAAAATATAACTATATTAAGCCAC [CACACA_negctrl_site555]”, the “gcPBM binding intensity (ln)” value is reported as 7.1.
With “TAATAAAAAAAGTGCACACACATAATATTTATATAT [CACACA_site7548]” the “gcPBM binding intensity (ln)” value was 10.7.
“TTATGGTGCAACATTATGCACACCGTTAAATAACTA [CACACA_site3846]” was tested, and the “gcPBM binding intensity (ln)” value was 11.9.
With “GCATGTATAATGGTAGTGCATATAATAATATAATAA [GTGCAC_site9548]” the “gcPBM binding intensity (ln)” value was 9.06.
With “TAAATTATATTATGCACACTTAAAAATATATTTAAC [CACACA_site3512]” the “gcPBM binding intensity (ln)” value was 9.01.
For AAAAAAAAAAAATACGTGCACTATGATATATTATAT, the “gcPBM binding intensity (ln)” value was 10.3.
“AAAAAAAAATTATTCACACATATATATATATATATA [CACACA_site5579]” was tested, and the “gcPBM binding intensity (ln)” value was 9.38.
For “TATATATATATATATACATGCATATTTTTTATTTTT [TGCATGCA_site464]”, the “gcPBM binding intensity (ln)” value was 9.67.
With “TGTGCCCAAAATTATGCACACACCTAAAATTAATTT [CACACA_site2914]” the “gcPBM binding intensity (ln)” value was 7.79.
In the case of “TACCATAATCAATGCACACATAACAAAATATTATTA [CACACA_site2722]”, the “gcPBM binding intensity (ln)” value is reported as 7.33.
For “TTTTTATTTTTTCAGTGTACATTTAAATTATCTTAT [XGTACX_site3905]”, the “gcPBM binding intensity (ln)” value was 6.98.
With ACTGCGTTTTTACACGCGCACTGCAATGAACAATAT the “gcPBM binding intensity (ln)” value was 8.05.
“ATTATATATATTTATGCACACAAAATATATTATATA [CACACA_site9244]” was tested, and the “gcPBM binding intensity (ln)” value was 7.56.
With “TAATTAATTTACATTTTAATTTTATACAAAATTTAT [CACACA_negctrl_site830]” the “gcPBM binding intensity (ln)” value was 6.7.
With “ATCTAATATATATTCTGTACGTAATTAAAACCACAA [XGTACX_site3152]” the “gcPBM binding intensity (ln)” value was 7.54.
For “AATATTTACAGACATGCGCACACATAAATAAATAAT [CACACA_site8760]”, the “gcPBM binding intensity (ln)” value was 8.81.
For “TTAAATAAAAGGTTTAGTACTTAAAATAAGAAATGA [XGTACX_site6341]”, the “gcPBM binding intensity (ln)” value was 6.91.
With “TGTGCATAATTTTGTGCACACCACGCTAATAATTTT [CACACA_site2915]” the “gcPBM binding intensity (ln)” value was 10.9.
With “TGCATAATTAAAAATGGTACACTGTATTTATAATAT [XGTACX_site1575]” the “gcPBM binding intensity (ln)” value was 7.13.
“GTTCTAATATATTGCACACGTAAAAATATAGGTAAT [CACACA_site886]” was tested, and the “gcPBM binding intensity (ln)” value was 7.42.
“GATTTTAATGGGTGTACACATTTATTTATATAAAGT [CACACA_site5317]” was tested, and the “gcPBM binding intensity (ln)” value was 7.54.
In the case of TTTTTTTTTTTGTGGGTGCGTTTATAAAAACAGGAA, the “gcPBM binding intensity (ln)” value is reported as 11.1.
In the case of “ATGAATAAATAGGTCACACACAAATATATATAAATA [CACACA_site2416]”, the “gcPBM binding intensity (ln)” value is reported as 6.98.
For AATAAATTCATGATAGTGCAAAAATTATTTTTGTTA, the “gcPBM binding intensity (ln)” value was 8.49.
For TTAATTAATTTTTCAGTGCAAATAAAAAATATTTAA, the “gcPBM binding intensity (ln)” value was 7.78.
“CTTTGTAGTATATTAACACACAACTGTTTATAATAT [CACACA_site6038]” was tested, and the “gcPBM binding intensity (ln)” value was 7.05.
In the case of “TTGCATTAATTTATGTGTACATATAAATTTTTATTT [XGTACX_site3060]”, the “gcPBM binding intensity (ln)” value is reported as 7.41.
With “AATAAATAAATAAATAAATATATATATATATATATA [GTGCAC_negctrl_site224]” the “gcPBM binding intensity (ln)” value was 9.48.
With “TATGTGTGCAAAAACTGTACACATTAAAGGTATATA [XGTACX_site7627]” the “gcPBM binding intensity (ln)” value was 7.54.
For “TATCTTCATATATGGTGTACAGATTTTTTTTTTTTT [XGTACX_site5545]”, the “gcPBM binding intensity (ln)” value was 7.26.
In the case of ATATTTTATGTAAAGGTGCAAAACAACATTAAAAAA, the “gcPBM binding intensity (ln)” value is reported as 10.5.
For “ACATATCGGGTGCATTAACACACATTTATTTGAATA [CACACA_site8736]”, the “gcPBM binding intensity (ln)” value was 11.6.
“ATATGTATAAATATAAATATATATATATATATATAT [CACACA_negctrl_site705]” was tested, and the “gcPBM binding intensity (ln)” value was 9.63.
For “ATCTCTACAAAGTGCACACACGTAAAAACATATATA [CACACA_site6046]”, the “gcPBM binding intensity (ln)” value was 10.8.
In the case of “AAAAAAAAAAAACACACACACACACCCAAATATATA [CACACA_site150]”, the “gcPBM binding intensity (ln)” value is reported as 7.14.
For TATTTATAAATATGTGTGCACAATTTATTTTATAAT, the “gcPBM binding intensity (ln)” value was 9.67.
“AGTCATATAAATAGTAGTACTGTGTGTGAAGAAAAA [XGTACX_site5056]” was tested, and the “gcPBM binding intensity (ln)” value was 7.42.
With “AATAATAAAGTGAACACACACATATAATATATATAT [CACACA_site4143]” the “gcPBM binding intensity (ln)” value was 8.41.
In the case of “AATAAATTGAAACACACACACACATATATATATATA [CACACA_site848]”, the “gcPBM binding intensity (ln)” value is reported as 9.2.
In the case of “AGGATATAAAGTTGTGCATGTCAAGTGCACCGTATT [TGCATGCA_site451]”, the “gcPBM binding intensity (ln)” value is reported as 12.2.
“TTATTTTATTTAGGGTGTACCCAATTTTTCCATATG [XGTACX_site4957]” was tested, and the “gcPBM binding intensity (ln)” value was 6.78.
With “TTTATATTTAAATATATATGAGAAAACACAAAATAT [TGCATGCA_negctrl_site211]” the “gcPBM binding intensity (ln)” value was 7.34.
With TTATCATTTGCCATTGTGCACTTATATGCTCACATT the “gcPBM binding intensity (ln)” value was 10.2.
For “ATATATTTTTTTTAGCGTACATGCAAAAAAAAAAAA [XGTACX_site4590]”, the “gcPBM binding intensity (ln)” value was 7.26.
For “TTTTTTTTTTTTTTGTGTACTAATATTATAAATTTT [XGTACX_site4405]”, the “gcPBM binding intensity (ln)” value was 7.01.
With “TTTTTTTTCAATGGTTGTACAAAGTAAAACAACAAA [XGTACX_site1582]” the “gcPBM binding intensity (ln)” value was 7.2.
TTCATATTCGATAAAGTGCATTAATTTTATTTATCA was tested, and the “gcPBM binding intensity (ln)” value was 8.36.
“TAATTCTAAATAAATGTACACACAAAAATAAATGTA [CACACA_site8509]” was tested, and the “gcPBM binding intensity (ln)” value was 7.02.
For CGATTTTTTAAGTTTGTGCACTTAAAAACTATAACA, the “gcPBM binding intensity (ln)” value was 9.78.
With “TATATTATAGGTTGTGTACACATATTATATAGTACT [CACACA_site4583]” the “gcPBM binding intensity (ln)” value was 7.16.
